Several values for one entry are separate records, joined by “and”; a condition that tells them apart may be missing. Equal values may be shown once. Inconclusive results are not listed. For part of these data: Results with a measured potency or affinity are listed apart. Some structures have more than one record in an assay (separate samples or runs), and their calls can disagree. Activity calls are given as the source filed them.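 The calls were made as follows, unless noted: active = compounds whose cell count with miR-34 switched on is under 0.7 times the count with it off; inactive = the rest.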
How the values were obtained:
[1] = system: Hepatitis C virus NS3 helicase; test: HCV NS3 helicase inhibitors, primary screen, biochemical, fluorescence polarization, LOPAC1280 library (AID 687035; in the data active = inhibition above about 37%); settings: Purified HCV NS3 helicase, Cy5-dT15 ssDNA binding fluorescence polarization; stronger effect = higher value; concentration not given here
[2] = Cy5 fluorescence quenching or enhancement artefacts, artefact control for HCV NS3 helicase inhibitor project, biochemical, LOPAC1280 (AID 687037; call rule not given here); settings: Cy5-DNA-NS3h complex fluorescence interference counterscreen
[3] = sensitizers of A549 cells to miR-34 induction, primary screen, imaging, A549 dox-inducible miR-34, nuclei and caspase counts (AID 1347080); settings: A549 miR-34 inducible, Hoechst nuclei count, 48 h
[4] = survival rescue of mitochondrial mutant cells in low glucose, primary screen, MELAS cybrids, Rieske KO mouse fibroblasts, CellTiter-Glo (AID 1508586;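 active = mean z-score across replicates of 1.96 or higher in either the MELAS or the Rieske mutant cell line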;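 also: z relative to plate mean and SD of compound and empty wells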)
[5] = viability rescue of complex I mutant cybrids, primary screen, cell-based, galactose medium, ATP luminescence (AID 1645843;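 active = z-score of at least 1.8 in each of two replicates, scored against plate mean and spread of sample wells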;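 also: positive z means more ATP and so rescue of galactose-driven cybrid death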); settings: complex I mutant cybrid cells, 72 h, stronger effect = higher value
[6] = target: ATP-dependent translocase ABCB1 (Homo sapiens) (UniProt P08183); test: MDR1 (ABCB1) efflux transporter inhibition, cell-based (AID 377; in the data active = fluorescence slope change above about 50%); settings: MDR1-expressing cells, fluorescent substrate accumulation slope; stronger effect = higher value; concentration not given here
ATP-dependent translocase ABCB1 (Homo sapiens), sequence (P08183 whole entry, looked up): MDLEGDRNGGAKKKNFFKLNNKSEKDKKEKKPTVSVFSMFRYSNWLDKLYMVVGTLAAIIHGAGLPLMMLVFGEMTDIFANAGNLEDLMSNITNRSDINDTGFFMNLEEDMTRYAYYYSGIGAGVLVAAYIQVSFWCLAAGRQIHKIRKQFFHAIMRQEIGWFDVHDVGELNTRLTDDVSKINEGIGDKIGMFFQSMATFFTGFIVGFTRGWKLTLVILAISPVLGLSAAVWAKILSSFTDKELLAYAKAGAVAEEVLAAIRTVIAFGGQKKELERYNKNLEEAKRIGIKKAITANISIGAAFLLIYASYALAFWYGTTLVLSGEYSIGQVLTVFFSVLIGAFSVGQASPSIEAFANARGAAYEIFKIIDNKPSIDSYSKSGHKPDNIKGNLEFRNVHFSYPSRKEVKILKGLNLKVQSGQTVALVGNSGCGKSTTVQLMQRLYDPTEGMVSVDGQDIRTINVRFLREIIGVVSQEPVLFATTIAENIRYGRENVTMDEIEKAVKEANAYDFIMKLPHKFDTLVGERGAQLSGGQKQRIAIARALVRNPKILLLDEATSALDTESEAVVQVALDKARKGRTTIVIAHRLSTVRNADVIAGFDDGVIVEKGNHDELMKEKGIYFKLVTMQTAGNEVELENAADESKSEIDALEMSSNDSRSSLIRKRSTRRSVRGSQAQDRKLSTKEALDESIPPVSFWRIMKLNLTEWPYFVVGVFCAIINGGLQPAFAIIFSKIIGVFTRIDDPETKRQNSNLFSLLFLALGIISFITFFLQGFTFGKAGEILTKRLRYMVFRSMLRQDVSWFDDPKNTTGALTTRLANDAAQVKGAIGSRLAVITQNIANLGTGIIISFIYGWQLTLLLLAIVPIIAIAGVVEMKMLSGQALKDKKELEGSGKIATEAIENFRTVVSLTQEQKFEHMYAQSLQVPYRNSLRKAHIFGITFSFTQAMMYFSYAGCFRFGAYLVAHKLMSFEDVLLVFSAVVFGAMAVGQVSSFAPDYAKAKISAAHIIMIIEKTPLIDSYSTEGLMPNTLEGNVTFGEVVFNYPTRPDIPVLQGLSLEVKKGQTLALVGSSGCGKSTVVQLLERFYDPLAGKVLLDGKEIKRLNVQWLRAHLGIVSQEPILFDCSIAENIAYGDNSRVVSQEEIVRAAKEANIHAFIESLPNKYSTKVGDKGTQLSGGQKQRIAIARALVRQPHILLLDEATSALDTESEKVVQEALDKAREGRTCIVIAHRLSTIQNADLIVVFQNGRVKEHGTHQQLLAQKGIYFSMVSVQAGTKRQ

[7] = hESC survival regulators, cell-based (AID 493140; call rule not given here;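 also: cells exposed to compounds for four days before counting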); settings: human embryonic stem cell survival screen; stronger effect = higher value
[8] = liver-stage malaria parasite growth inhibition, primary screen, cell-based, HepG2, luciferase luminescence, HepG2 viability (AID 624349; in the data active = parasite load remaining mostly below about 12%, no sharp cut-off; inactive = mostly above about 10%;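 also: 100% = mean of DMSO negative control wells on the same plate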); settings: P. berghei liver stage in HepG2, luciferase luminescence, concentration not given here; parasite load remaining: stronger effect = lower value; viability: measured here: HepG2 viability without parasites
[9] = polyglutamine-triggered caspase-3 activation inhibitors, cell-based (AID 1583); settings: polyglutamine-induced caspase-3 activation, cell assay; stronger effect = higher value;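 tested at 10 µM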
[10] = suppressors of polyQ aggregation in yeast, 75Q-TubU reporter (AID 1593); settings: Yeast 75Q polyglutamine aggregation reporter
[11] = rescue of polyQ-huntingtin neuronal dysfunction in worms, whole organism, C. elegans mechanosensory neurons, N-terminal huntingtin (AID 1599); settings: touch response, stronger effect = higher value
[12] = inhibitors of mitochondrial cytochrome c release, biochemical, purified mitochondria (AID 1603); settings: stronger effect = lower value;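 also: mouse liver mitochondria challenged with calcium chloride; signal normalized to the plate average as 100%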
[13] = inhibitors of polyQ protein aggregation (AID 1604); settings: polyglutamine-induced protein aggregation inhibition assay; stronger effect = higher value; tested at 2.5 µM
[14] = enhancers of glutamate uptake in motor neurons, MN-1 cell line (AID 1612); settings: MN-1 motor neuron cells, stronger effect = higher value;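 also: tested at 1 µM final; 0% = mean of DMSO vehicle wells on each plate; positive means more glutamate uptake than control and negative means less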
[15] = reducers of polyQ inclusions in PC12 cells, cell-based, NGF-treated PC12, GFPQ80 (AID 1614); settings: PC12 NGF-treated GFP-polyQ80 inclusion reduction;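 also: lower means fewer inclusions and 0 means no inclusions at all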
[16] = suppressors of polyglutamine aggregation in yeast, 75Q-TubH (AID 1616); settings: S. cerevisiae 75Q-TubH polyglutamine aggregation suppression; stronger effect = higher value
[17] = target: NAD(+) hydrolase SARM1 (Homo sapiens) (UniProt Q6SZW1); test: SARM1 TIR NADase inhibitors, cell lysate, NAD-Glo luminescence (AID 1508614;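 active = compound whose remaining NAD level is above about 45 nM, limit read from the data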;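 also: higher remaining NAD means stronger inhibition of SARM1 NADase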); settings: SAM-TIR HEK293T lysate NADase, at 1 µM, stronger effect = higher value
NAD(+) hydrolase SARM1 (Homo sapiens), sequence (Q6SZW1 whole entry, looked up): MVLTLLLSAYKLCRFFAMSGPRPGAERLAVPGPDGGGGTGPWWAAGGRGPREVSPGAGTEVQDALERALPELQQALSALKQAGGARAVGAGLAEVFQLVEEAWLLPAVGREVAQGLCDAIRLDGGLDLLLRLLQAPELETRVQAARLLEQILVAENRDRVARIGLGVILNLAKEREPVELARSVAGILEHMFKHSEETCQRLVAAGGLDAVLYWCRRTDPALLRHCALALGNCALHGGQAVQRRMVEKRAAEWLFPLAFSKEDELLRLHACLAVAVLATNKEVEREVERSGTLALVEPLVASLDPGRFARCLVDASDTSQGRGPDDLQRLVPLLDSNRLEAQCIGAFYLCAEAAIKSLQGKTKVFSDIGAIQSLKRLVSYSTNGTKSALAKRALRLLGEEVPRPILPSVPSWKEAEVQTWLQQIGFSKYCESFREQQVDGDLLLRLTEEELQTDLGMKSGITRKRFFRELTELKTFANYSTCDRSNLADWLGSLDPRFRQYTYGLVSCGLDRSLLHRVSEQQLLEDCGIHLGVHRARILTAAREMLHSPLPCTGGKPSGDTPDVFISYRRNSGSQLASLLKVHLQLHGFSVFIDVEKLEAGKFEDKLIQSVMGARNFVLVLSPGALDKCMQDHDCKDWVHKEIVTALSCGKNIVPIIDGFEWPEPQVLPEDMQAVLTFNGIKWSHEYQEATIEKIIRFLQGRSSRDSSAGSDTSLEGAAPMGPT

[18] = circadian clock period modulators, cell-based, LOPAC library, luminescence reporter (AID 2774; call rule not given here;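 also: values are relative to mean of DMSO wells on each plate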); settings: circadian reporter cells, at 7 µM, actives lie on both sides
[19] = Cy5 fluorescence interference with SSB-bound oligo, artefact control for HCV NS3 helicase inhibitor project, biochemical, NIH Clinical Collection, E. coli SSB (AID 743268; call rule not given here)
[20] = system: Hepatitis C virus NS3 helicase; test: HCV NS3 helicase inhibitors, primary screen, biochemical, fluorescence polarization, NIH Clinical Collection (AID 743270; call rule not given here); settings: NS3 helicase binding to Cy5-dT15 DNA, stronger effect = higher value, concentration not given here
[21] = target: Single-stranded DNA-binding protein (Escherichia coli (strain K12)) (UniProt P0AGE0); test: E. coli SSB displacement from DNA, counter-screen for HCV NS3 helicase inhibitor project, biochemical, fluorescence polarization, NIH Clinical Collection (AID 743271; in the data active = inhibition above about 28%); settings: stronger effect = higher value, concentration not given here
[22] = fluorescence interference in NS3h assay format, artefact control for HCV NS3 helicase inhibitor project, biochemical, NIH Clinical Collection (AID 743272; call rule not given here;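 also: HCV NS3 helicase with a Cy5 labelled single stranded DNA probe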); settings: fluorescence interference counterscreen, stronger effect = lower value
[23] = stronger effect = lower value, cell number ratio, induced over uninduced
[24] = measured here: relative caspase fold change +Dox/-Dox
[25] = measured here: total cells with miR-34 induction, stronger effect = lower value
[26] = measured here: total cells without miR-34 induction
[27] = MELAS cybrid survival, CellTiter-Glo 48 h, stronger effect = higher value
[28] = Rieske KO mouse fibroblast survival, CellTiter-Glo 72 h

CCCCCN(C)CCC(O)(P(=O)(O)O)P(=O)(O)O
inhibition [1]: -2% (inactive)
fluorescence ratio (interference) [2]: 1 (inactive)
fold change [3, 23]: 0.977 (inactive) and 0.868 (inactive)
fold change [3, 24]: 0.937 and 1.66
cell count [3, 25]: 10500 and 8850
cell count [3, 26]: 10800 and 10200
z-score [4, 27]: -0.786 (inactive) and -0.235 (inactive)
z-score [4, 28]: 0.068 and -1.03
z-score [5]: 0.42 (inactive) and 0.08 (inactive)

O=C1OCCN1N=Cc1ccc([N+](=O)[O-])o1
fluorescence slope change [6]: 82.1% (active)
survival [7]: 4.33 (inactive)
parasite load remaining [8]: 34.2% (inactive)
viability [8]: 103%
fold change [3, 23]: 0.869 (inactive)
fold change [3, 24]: 1.27
cell count [3, 25]: 7950
cell count [3, 26]: 9150
z-score [4, 27]: -1.23 (inactive)
z-score [4, 28]: -1.17

Oc1ccc2c3c1OC1c4[nH]c5ccccc5c4C[C@@]4(O)C(C2)N(CC2CC2)CC[C@]314 (stereo partly specified)
fold change ([3]; stronger effect = lower value): 0.943 (inactive)
fold change [3, 24]: 1.78
cell count [3, 25]: 8150
cell count [3, 26]: 8650
z-score [5]: -0.925 (inactive)

COc1cc2c(cc1OC)[C@@]13CCN4CC5=CCOC6CC(=O)N2C1C6C5CC43 (stereo partly specified)
fold change [3, 23]: 0.989 (inactive)
fold change [3, 24]: 1.53
cell count [3, 25]: 8280
cell count [3, 26]: 8360
z-score [5]: -0.335 (inactive)

CCC1C=CC=CCC(C)C(O)C(C)C(=O)C(C)C(O)C(C)C(=O)C(C)C(O)C(C)C=CC(=O)OC2C(C)C(CC1)O[C@@]1(CCC(C)C(CC(C)O)O1)C2C (stereo partly specified)
fold change [3, 23]: 1.03 (inactive)
fold change [3, 24]: 1.64
cell count [3, 25]: 7130
cell count [3, 26]: 6920
z-score [5]: -0.03 (inactive)

C[C@]12CCC3[C@@H](CC[C@@H]4C[C@H](O)CC[C@]34C)[C@@H]1CCC2=O (stereo partly specified)
fluorescence slope change [6]: 52.7% (active)
survival [7]: 4.25 (inactive)
parasite load remaining [8]: 68.6% (inactive)
viability [8]: 95.7%
fold change ([3]; stronger effect = lower value): 0.895 (inactive)
fold change [3, 24]: 1.16
cell count [3, 25]: 8930
cell count [3, 26]: 9980
z-score [4, 27]: -0.449 (inactive)
z-score [4, 28]: 0.448

C[C@]12CCC(=O)C=C1CC[C@@H]1[C@@H]2C(=O)C[C@]2(C)C(=O)CC[C@@H]12
survival [7]: 4.17 (inactive)
parasite load remaining [8]: 81.1% (inactive)
viability [8]: 96.5%
fold change ([3]; stronger effect = lower value): 0.907 (inactive)
fold change [3, 24]: 0.858
cell count [3, 25]: 9500
cell count [3, 26]: 10500
z-score [4, 27]: 0.15 (inactive)
z-score [4, 28]: -0.446

CN1C[C@H](CO)C=C2c3cccc4[nH]cc(c34)C[C@H]21
fluorescence slope change [6]: 116% (active)
inhibition [9]: 16.6%
score [10]: 1.69
rescue above control [11]: 7.23
cytochrome c release ratio [12]: 1.6
inhibition of aggregation [13]: 44.9%
glutamate uptake change [14]: -16.1%
inclusion score [15]: 2
aggregation suppression score [16]: 1.67
survival [7]: 7.67 (inactive)
parasite load remaining [8]: 67.2% (inactive) and 71.4% (inactive)
viability [8]: 100% and 77.2%
fold change ([3]; stronger effect = lower value): 0.809 (inactive)
fold change [3, 24]: 1.6
cell count [3, 25]: 8450
cell count [3, 26]: 10400

C#CC(C)(O)CC (stereo unspecified)
fold change ([3]; stronger effect = lower value): 0.85 (inactive)
fold change [3, 24]: 1.03
cell count [3, 25]: 8040
cell count [3, 26]: 9450
remaining NAD [17]: 10 nM (inactive)

CCCCCC[C@H]1C(=O)O[C@H](C)C(NC(=O)c2cccc(NC=O)c2O)C(=O)O[C@@H](C)[C@@H]1OC(=O)CC(C)C (stereo partly specified)
survival [7]: 38.8 (inactive)
parasite load remaining [8]: 0.52% (inactive) and 0.28% (active)
viability [8]: 30.3% and 71%
fold change ([3]; stronger effect = lower value): 1.21 (inactive)
fold change [3, 24]: 0.771
cell count [3, 25]: 3300
cell count [3, 26]: 2720
z-score [4, 27]: 0.402 (inactive)
z-score [4, 28]: 0.0989

C[N+]1([O-])[C@@H]2CC(OC(=O)[C@H](CO)c3ccccc3)C[C@H]1[C@@H]1O[C@@H]12 (stereo partly specified)
fluorescence slope change [6]: 76.2% (active)
survival [7]: 10.4 (inactive)
parasite load remaining [8]: 3.97% (inactive) and 96.4% (inactive)
viability [8]: 30.6% and 90.4%
fold change [3, 23]: 0.882 (inactive)
fold change [3, 24]: 1.03
cell count [3, 25]: 8380
cell count [3, 26]: 9510
z-score [4, 27]: -1.22 (inactive)
z-score [4, 28]: -0.531

OC[C@H]1O[C@@H](n2cnc3cc(Cl)c(Cl)cc32)C(O)[C@H]1O (stereo partly specified)
survival [7]: 56.1 (inactive)
fold change ([3]; stronger effect = lower value): 0.916 (inactive)
fold change [3, 24]: 0.917
cell count [3, 25]: 1540
cell count [3, 26]: 1680

CCCCCC=CCC=CCC=CCC=CCCCC(=O)Nc1ccc(O)cc1
fold change [3, 23]: 0.829 (inactive)
fold change [3, 24]: 1.13
cell count [3, 25]: 7710
cell count [3, 26]: 9290
z-score [5]: -1.44 (inactive)

CCCCCCCCCCCCCCCC(=O)OC[C@H](COP(=O)([O-])OCC[N+](C)(C)C)OC(C)=O
survival [7]: 57 (inactive)
fold change ([3]; stronger effect = lower value): 0.988 (inactive)
fold change [3, 24]: 1.32
cell count [3, 25]: 5610
cell count [3, 26]: 5670

COc1ccn(C)c(=O)c1C#N
survival [7]: 4.25 (inactive)
parasite load remaining [8]: 84.9% (inactive)
viability [8]: 97.3%
fold change ([3]; stronger effect = lower value): 0.883 (inactive)
fold change [3, 24]: 1.32
cell count [3, 25]: 9150
cell count [3, 26]: 10400

COc1cc2c3cc1Oc1cc(ccc1O)C[C@@H]1c4c(cc(OC)c(O)c4Oc4cccc(c4)C[C@@H]3N(C)CC2)CC[N+]1(C)C
survival [7]: 7.17 (inactive)
parasite load remaining [8]: 52.1% (inactive) and 85.1% (inactive)
viability [8]: 113% and 81.4%
fold change [3, 23]: 0.822 (inactive)
fold change [3, 24]: 1.32
cell count [3, 25]: 8210
cell count [3, 26]: 9980

CC(C)(O)[C@@H]1[C@H]2OC(=O)[C@@H]1[C@]1(O)C[C@H]3O[C@]34C(=O)O[C@H]2[C@]14C (tested in a mixture with another compound)
period change [18]: -0.105 h (inactive)
parasite load remaining [8]: 96.3% (inactive)
viability [8]: 67.1%
inhibition [1]: -5% (inactive)
fluorescence ratio (interference) [2]: 1 (inactive)
fluorescence ratio [19]: 1 (inactive)
inhibition [20]: 0.4% (inactive)
inhibition [21]: -0.1% (inactive)
fluorescence ratio [22]: 0.9 (inactive)
fold change ([3]; stronger effect = lower value): 1.06 (inactive)
fold change [3, 24]: 1.05
cell count [3, 25]: 11200
cell count [3, 26]: 10500
z-score [5]: 0.54 (inactive)

CC(C)(O)C1C2OC(=O)C1[C@]1(O)CC3O[C@]34C(=O)OC2[C@]14C (stereo partly specified) (tested in a mixture with another compound)
fold change ([3]; stronger effect = lower value): 0.954 (inactive)
fold change [3, 24]: 1.55
cell count [3, 25]: 9380
cell count [3, 26]: 9830
z-score [5]: 0.86 (inactive)

Source: PubChem BioAssay
